Measured values from PubChem BioAssay (NCI).
The panel holds about 83,000 compounds, 20% with a hit somewhere; the sample as a whole holds those more often.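 Assay: single dose, 48 h. Readout: percent growth (0 = no net growth; negative = cell death). Active: <10.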 The source made the active and inactive calls.

Assays:
Assay in all cases: NCI-60 one-dose screen, 48 h (100 = growth as untreated, 0 = no growth, -100 = all killed)
Settings in all cases: 10 µM unless noted
[1] = test system: NCI/ADR-RES ovarian
[2] = test system: T-47D breast
[3] = test system: BT-549 breast
[4] = test system: SW-620 colon
[5] = test system: MCF7 breast
[6] = test system: HCT-116 colon
[7] = test system: HCC-2998 colon
[8] = test system: KM12 colon
[9] = test system: MDA-MB-435 melanoma

Measured: growth

C[n+]1c(/C=C/c2ccc(N(CCCl)CCCl)cc2)sc2ccccc21
inactive: [1] 102% | [2] 16.8% | [3] 64.3% | [4] 23.1% | [5] 27.3% | [6] 48.4% | [7] 84.4% | [8] 74.8%

CCN(CCO)C(Cc1ccccc1)c1ccccc1 (stereo not given)
inactive: [1] 94.7% | [2] 111% | [3] 100% | [4] 96.4% | [5] 94% | [6] 99.3% | [7] 96.8% | [8] 99.4%

COc1ccc(C2=N[C@@H](Cc3ccccc3)C(=O)Nc3ccsc32)cc1
inactive: [1] 28.4% | [2] 61.1% | [3] 51.7% | [4] 37.6% | [5] 24.1% | [6] 27.5% | [7] 81.5% | [8] 39.1%

COC(=O)[C@@H](C)C[C@H](Cc1ccccc1)NC(=O)c1csc([C@@H](C[C@H](C(C)C)N(C)C(=O)[C@H](C)NC(=O)[C@H]2CCCN2C)OC(C)=O)n1
inactive: [1] 92.4% | [2] 50.9% | [3] 36.9% | [4] 28.5% | [7] 62.8% | [8] 30.7%

Oc1c(O)c(Cl)c(Cl)c(Cl)c1Cl
inactive: [1] 11.7% | [2] 15.1% | [3] 52.5% | [4] 28% | [5] 13.5% | [6] 16.4% | [7] 72.8% | [8] 30.4%

O=C([O][Hg][c]1ccccc1)c1ccccc1
active: [2] -37.8% | [3] -92.7% | [4] -49.6% | [5] -57.7% | [6] -82.5%
inactive: [1] 37.9% | [7] 51% | [8] 87.6%

CC(C)CCC(=O)O[C@H]1CC[C@H]2[C@@H]3CCC4=CC(=O)CC[C@]4(C)[C@H]3CC[C@]12C
inactive: [1] 99% | [2] 102% | [3] 104% | [4] 94.5% | [5] 105% | [6] 99.8% | [7] 105% | [8] 95.2%

CS(=O)(=O)CCN1CC2CCCC(C2)C1
inactive: [1] 105% | [2] 102% | [3] 92.5% | [4] 111% | [6] 94.7% | [7] 99.5% | [8] 111%

CCOC(=O)c1c(C)n(Cc2ccccc2)c2cc(CN(C)C)c(O)cc12
inactive: [1] 63.5% | [2] 61.1% | [3] 64.7% | [4] 63% | [5] 55.3% | [6] 51.7% | [7] 55.4% | [8] 76.5%

O=NNc1ccccn1
inactive: [1] 75.1% | [2] 97.3% | [3] 90% | [4] 47.8% | [5] 71.4% | [6] 44.4% | [7] 86.7% | [8] 96.7%

Clc1ccc(CSC(Cn2ccnc2)c2ccc(Cl)cc2Cl)cc1 (stereo not given)
inactive: [1] 14.1% | [2] 29.5% | [4] 29.2% | [5] 20.9% | [7] 36.1% | [8] 16.1%
active: [3] 4.34% | [6] 7.38%

CC(=O)O[C@H](C[C@H](C(C)C)N(C)C(=O)[C@@H](NC(=O)[C@H]1CCCN1C)C(C)C)c1nc(C(=O)N[C@@H](Cc2ccccc2)C[C@H](C)C(=O)O)c(C)s1
inactive: [2] 50.6% | [4] 25.1% | [7] 21.9%
active: [1] 5.87% | [3] -22.7% | [8] 8.49%

CCOC(=O)[C@@H](C)C[C@H](Cc1ccccc1)NC(=O)c1csc([C@@H](C[C@H](C(C)C)N(C)C(=O)[C@H](CCC(C)C)NC(=O)[C@H]2CCCCN2C)OC(C)=O)n1
active: [1] 4.75% | [3] -24.5%
inactive: [2] 64.9% | [4] 25.4% | [7] 10% | [8] 13.9%

COc1cccc(/C=C/[N+](=O)[O-])c1
active: [5] -11.2% | [6] -60.9% | [7] -87.9%
inactive: [1] 92.6% | [2] 41.7% | [3] 29.5% | [4] 77.5% | [8] 15.6%

CC(C)COC(C[N+](=O)[O-])C(Cl)(Cl)Cl (stereo not given)
inactive: [1] 94.2% | [2] 111% | [3] 106% | [4] 107% | [5] 98.8% | [6] 111% | [7] 102% | [8] 104%

Fc1ccc2c(c1)c(-c1nc(-c3c[nH]c4ncccc34)cs1)cn2CCN1CCOCC1
active: [2] 7.41%
inactive: [1] 33.6% | [3] 49.6% | [4] 62.9% | [5] 29.7% | [6] 52.6% | [7] 92.9% | [8] 32.2%

CC(C)[C@@H]1NC(=O)[C@]2(C)CSC(=N2)c2csc(n2)CNC(=O)C[C@@H](/C=C/CCS)OC1=O
inactive: [1] 52% | [3] 41.7% | [5] 13.9%
active: [2] -17.9% | [4] 1.33% | [6] -34.8% | [7] -48% | [8] 1.21%

CC(C)(C)N1CC1C#N (stereo not given)
inactive: [1] 106% | [2] 89.3% | [9] 108% | [4] 103% | [5] 100% | [6] 100% | [7] 98.8% | [8] 99.2%

O=C1CNC(c2ccccc2)c2cc(Cl)ccc2N1 (stereo not given)
inactive: [1] 100% | [2] 88.4% | [3] 122% | [4] 97.2% | [5] 97.8% | [6] 97% | [7] 106% | [8] 91.2%

CC(=O)O[C@H]1CC[C@]2(C)[C@H]3CC[C@]4(C)[C@@H](OC(C)=O)CC[C@H]4[C@@H]3[C@@H](C)[C@]2(O)C1
inactive: [1] 98.9% | [2] 106% | [3] 113% | [4] 104% | [5] 104% | [6] 98.1% | [7] 108% | [8] 109%

O=C1C2C(C(=O)[N]1[Hg][c]1ccccc1)C1(Cl)C(Cl)=C(Cl)C2(Cl)C1(Cl)Cl (stereo not given)
inactive: [1] 40.6% | [7] 11.7% | [8] 74.6%
active: [2] -36.9% | [3] -89% | [4] -78.4% | [5] -55.3% | [6] -77.7%

C#Cc1ccc2c(c1)C(c1ccccc1F)=NCC(=O)N2C
inactive: [1] 16.6% | [2] 40.9% | [3] 47.2% | [4] 30.3% | [5] 19.7% | [6] 17.3% | [7] 65.2% | [8] 27.8%

CCC1CC(O)c2c(O)c3c(c(O)c2C1O)C(=O)c1cccc(O)c1C3=O (stereo not given) (tested in a mixture with another compound)
active: [1] -55.4% | [2] -14.1% | [3] -68.1% | [4] -60.3% | [5] -51% | [6] -39.8% | [8] -38.4%

CCn1c2ccccc2c2cc(C(=O)c3cccc4c3CCCN4)ccc21
inactive: [1] 92.7% | [2] 104% | [3] 98.1% | [4] 96.1% | [5] 96.5% | [6] 105% | [7] 104% | [8] 94.9%

O=C1C2C(C(=O)[N]1[Hg][c]1cccs1)C1(Cl)C(Cl)=C(Cl)C2(Cl)C1(Cl)Cl (stereo not given)
active: [2] -78.5% | [3] -1.18% | [4] -40.4% | [6] -31.9%
inactive: [1] 21% | [7] 49.7% | [8] 87.3%

O=Cc1cn(Cc2ccc(Cl)cc2)c2ccccc12
inactive: [1] 90.6% | [2] 24.4% | [3] 92.7% | [4] 68.1% | [6] 63.2% | [7] 98% | [8] 109%

O=C(CCCCCCC(=O)Nc1ccc(N(CCCl)CCCl)cc1)NO
active: [2] -8.98% | [5] 9.37%
inactive: [1] 64.6% | [3] 58.9% | [4] 33.2% | [6] 36.1% | [7] 52.1% | [8] 63%

Fc1ccc(N2COOC3(OOC2)C2CC4CC(C2)CC3C4)cc1
inactive: [1] 53.2% | [2] 75.7% | [3] 95.4% | [4] 109% | [5] 76.1% | [6] 90.9% | [7] 106% | [8] 82.7%

CC(C)(N)Cc1ccccc1
inactive: [1] 111% | [2] 107% | [3] 101% | [4] 105% | [5] 99.4% | [6] 101% | [7] 110% | [8] 105%

COc1ccc(/C=C\c2cc(OC)c(OC)c(OC)c2)cc1NS(=O)(=O)c1ccc(Cl)cc1
inactive: [1] 35.2% | [2] 59.9% | [3] 83.5% | [4] 73.6% | [6] 61.8% | [7] 74.8% | [8] 50.4%

O=[N+]([O-])c1cc([N+](=O)[O-])c(Cl)cc1Cl
inactive: [7] 38%
active: [1] -45.1% | [2] -35.3% | [9] -66.5% | [4] -77.1% | [5] -57.9% | [6] -98.8% | [8] -81.1%

Oc1c(CCl)cc(Cl)cc1CCl
inactive: [1] 102% | [2] 102% | [9] 102% | [4] 115% | [5] 105% | [6] 115% | [7] 96.5% | [8] 105%
